hcDAF12 agonist: H. contortus DAF-12 nuclear receptor activators, primary screen, cell-based, luminescence, HEK293, lit1-tk-luc reporter | hit rate 1.4% among 370,000 | HEK293 hcDAF-12 lit1-tk-luc reporter; 0% DMSO, 100% Δ7-dafachronic acid | activation, % at 6.8 µM;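 active means activation above the mean of all tested compounds plus 3 SD, cut at about 5.5% in these data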
DAX1 inh-1: DAX1 (NR0B1) inhibitors on StAR promoter, primary screen, cell-based, luminescence, SF-1 (NR5A1), full-length DAX-1. HEK293T StAR-luciferase reporter, SF-1/DAX-1 repression relief. hit rate 1.1% among 370,000. inhibition, % at 6.8 µM;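 active means inhibition above the mean over all tested compounds plus 3 SD, cut at about 3.6% in these data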;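 further: higher inhibition means more luminescence from relief of DAX-1 repression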
hgDAF-12 ag: H. glycines DAF-12 receptor agonists, primary screen, cell-based, luminescence, HEK293, GAL4 fusion, UAS-luciferase. HEK293 GAL4-hgDAF12 UAS-luciferase reporter, agonist luminescence; normalized to butyrate control. Nuclear hormone receptor DAF-12 (Heterodera glycines), GAL4 fusion. hit rate 1.8% among 370,000. activation, % at 6.8 µM;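 active means activation above a cutoff set at the mean of all screened compounds plus 3 SD, cut at about 10% in these data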
DAX1 inh-2: DAX1 (NR0B1) inhibitors, primary screen, cell-based, HEK293, Gal4-DAX1, luciferase luminescence; AID 504766, 2011; hit rate 0.99% among 340,000; Nuclear receptor subfamily 0 group B member 1 (Homo sapiens), P51843; HEK293 Gal4-DAX1 luciferase reporter; inhibition, % at 6.75 µM;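 active means inhibition above the mean over all tested compounds plus 3 SD, cut at about 4.2% in these data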;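 further: inhibition shows as a rise in luminescence from relieved DAX1 repression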
ssDAF12 agonist: S. stercoralis DAF-12 nuclear receptor activators, primary screen, cell-based, luminescence, HEK293, GRIP1 co-expression, lit1-tk-luc; Nuclear hormone receptor DAF-12 (Strongyloides stercoralis); HEK293 ssDAF-12/GRIP1 lit1-tk-luc reporter; % of 3 µM dafachronic acid response; activation, % at 6.8 µM; hit rate 1% among 370,000;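 active means activation above the mean over all tested compounds plus 3 SD, cut at about 0.9% in these data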
SMARCA2 act: SMARCA2 (BRM) function activators, primary screen, cell-based, luminescence, high throughput | AID 652017, 2013 | activation, % at 9.1 µM | hit rate 1% among 370,000 | MG213 cells, MMTV-luciferase reporter, dexamethasone, overnight; in the data active means activation above about 7.8%
LXR ag: LXR agonists, Gal4 luciferase reporter, confirmation, counter-screen for hcDAF-12 agonist project, cell-based, luminescence, HEK293, H. contortus campaign. 3,400 tested, under 10 active. shares compounds with hcDAF12 agonist. AID 743027, 2013. activation, % at 6.8 µM. HEK293 Gal4-LXR tk-luc reporter, 24 h; normalized: DMSO 0%, positive control 100%;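 active means mean percent activation of the reporter above a cutoff set as the average over tested compounds plus their standard deviation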
Target sequence (P55055 whole entry, looked up, the tested form may be a part): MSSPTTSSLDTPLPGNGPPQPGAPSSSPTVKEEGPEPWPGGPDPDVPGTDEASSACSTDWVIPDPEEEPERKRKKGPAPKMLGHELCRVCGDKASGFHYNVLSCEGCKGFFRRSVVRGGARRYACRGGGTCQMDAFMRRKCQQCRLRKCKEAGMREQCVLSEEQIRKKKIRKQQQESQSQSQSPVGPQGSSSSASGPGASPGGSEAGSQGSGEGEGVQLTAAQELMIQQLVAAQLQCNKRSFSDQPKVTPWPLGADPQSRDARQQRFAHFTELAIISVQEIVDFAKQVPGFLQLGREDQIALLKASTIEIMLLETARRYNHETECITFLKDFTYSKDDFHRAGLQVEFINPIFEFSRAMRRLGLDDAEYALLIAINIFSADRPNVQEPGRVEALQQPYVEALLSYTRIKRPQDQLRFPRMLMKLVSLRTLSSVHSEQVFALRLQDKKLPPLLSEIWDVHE
hcDAF12 conf: H. contortus DAF-12 receptor agonists, confirmation, cell-based, luminescence, HEK293, lit1-tk-luc, triplicate | hit rate 61% among 3,400 | shares compounds with hcDAF12 agonist | HEK293 hcDAF-12 lit1-tk-luc reporter; % of Δ7-dafachronic acid response | activation, % at 6.8 µM;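 active means mean activation across triplicate tests above the threshold derived from the earlier primary screen, cut at about 5.5% in these data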
Hits are given with their value; . = inactive; / = no result shown. Only some compounds are listed: those with a hit (about 4.8% of all), similar ones and a draw of the others.

SMILES	hcDAF12 agonist	DAX1 inh-1	hgDAF-12 ag	DAX1 inh-2	ssDAF12 agonist	SMARCA2 act	LXR ag	hcDAF12 conf
O=C(N/N=C/c1cc(Cl)ccc1O)c1cccnc1	.	.	.	.	.	.	/	/
COc1ccc(/C(N)=N/OC(=O)Cc2cccs2)cc1OC	14	.	.	.	.	.	.	.
CN(C)c1ccc(NC(=O)CCN2C(=O)c3cccc([N+](=O)[O-])c3C2=O)cc1	7.0	.	.	.	.	.	.	.
COc1ccc(N=CC2=C(O)c3ccccc3C2=O)c(OC)c1	12	.	.	.	1.6	.	.	6.8
Cc1nn(CCC(=O)NNC(=O)NCc2ccccc2)c(C)c1[N+](=O)[O-]	.	.	.	/	.	.	/	/
O=C(NCCc1ccccc1)OCc1cn(-c2cccc(C(F)(F)F)c2)nn1	.	.	.	/	.	.	/	/
CC(C)CN1CCN(C(=O)CCc2nnc(Cc3c[nH]c4ccccc34)o2)[C@@H](C)C1=O	7.0	.	.	.	.	.	.	.
CCOc1ccccc1/C=N/Nc1ccccc1[N+](=O)[O-]	.	.	.	.	.	.	/	/
C[C@@H]1OCN(C)[C@H]2C[C@H]3c4[nH]c5cccc(-c6cccc(F)c6)c5c4CCN3C(=O)[C@@H]12	.	.	.	/	.	.	/	/
CC(C)(C)OC(=O)NC(Cc1ccccc1)C1CC(C#N)C(=O)O1 (stereo unspecified)	.	/	.	/	.	/	/	/
CCOC(=O)[C@]12CCCC=C1N(CCCOC)C(=O)[C@@H]2CC(=O)N1CCC(c2ccccc2)CC1	.	.	.	/	.	.	/	/
Cc1[nH]n(-c2ccccc2)c(=O)c1C(C[N+](=O)[O-])c1ccc(Cl)cc1 (stereo unspecified)	6.9	.	.	.	.	.	.	.
c1ccc2c(-c3nc4ncccc4o3)cccc2c1	8.3	.	.	.	.	.	.	5.6
CC(C)C[C@H](NC1(C(=O)NC2CCCCC2)CCN(C(=O)OC(C)(C)C)CC1)C(=O)NCCc1c[nH]c2ccccc12	.	/	.	/	.	/	/	/
O=C(NNC(=O)c1ccc(Br)s1)c1csc(N2CCOCC2)n1	.	.	.	.	.	.	/	/
Cc1c(NC(=O)C2CCCN(S(=O)(=O)c3ccc(Cl)s3)C2)c(=O)n(-c2ccccc2)n1C (stereo unspecified)	.	.	.	/	.	.	/	/
O=C(CC(SCCO)c1ccc([N+](=O)[O-])cc1)c1ccco1 (stereo unspecified)	7.1	.	.	.	.	.	.	.
CSc1cccc(NC(=O)c2nnn(Cc3ccccc3)c2N)c1	.	.	.	.	.	.	/	/
N/C(=N\OC(=O)COc1ccc(Br)cc1Cl)c1ccccn1	9.8	4.2	.	.	.	.	.	7.6
NC(=O)C1CCCN(C(=S)Nc2cccc3ccccc23)C1 (stereo unspecified)	7.7	.	.	.	.	.	.	.
c1cc(-c2cc3c(o2)CCCC3OCCN2CCOCC2)cs1 (stereo unspecified)	.	.	.	/	.	.	/	/
Cc1cc(NC(=O)c2ccc(NC(=O)c3cccs3)cc2)no1	.	.	.	.	.	.	/	/
CCN1C(=O)/C(=C2\SC(N3CCOCC3)=NC2=O)c2ccccc21	.	.	.	.	.	.	/	/
Cc1ccc(Nc2nc(-c3cccnc3)cs2)cc1Cl	11.1	.	.	.	.	.	.	12.3
O=C(CSc1nnc(CNC(=O)c2ccccc2)o1)NCCc1ccccc1	.	.	.	.	.	.	/	/
SMILES	hcDAF12 agonist	DAX1 inh-1	hgDAF-12 ag	DAX1 inh-2	ssDAF12 agonist	SMARCA2 act	LXR ag	hcDAF12 conf
Cc1nonc1CC(=O)N1CCc2c([nH]c3ccccc23)C1c1ccccc1F (stereo unspecified)	.	.	.	.	.	.	/	/
CCOC(=O)C1=NN(c2ccccc2)C2=NC(C)=C(C(=O)OC)C(c3ccc(C)cc3)N12 (stereo unspecified)	8.3	.	.	.	.	.	.	.
COc1ccccc1OCCOc1ccc(/C=C2/C(=N)N3OC(C)=CC3=NC2=O)cc1OC	7.3	.	.	.	.	.	.	.
Oc1ccccc1-c1cc(-c2ccc(F)cc2)n[nH]1	19	.	22	11	4.3	.	.	19
CCOC(=O)C1=C(C)NC2=C(C(=O)CCC2)C1c1coc2ccccc2c1=O (stereo unspecified)	6.8	.	.	.	.	.	.	.
COc1ccc(CN(C(=O)c2cc3ccccc3oc2=O)C2CCS(=O)(=O)C2)cc1OC (stereo unspecified)	10	.	.	.	.	.	.	.
CCOC(=O)[C@]12CCCC=C1N(Cc1ccc(OC)cc1)C(=O)[C@@H]2CC(=O)NCCCCc1ccccc1	.	.	.	/	.	.	/	/
COc1ccc(C(C(=O)N(C)C2CCCC2)N(Cc2ccc(F)cc2)C(=O)c2sccc2Cl)cc1OC (stereo unspecified)	.	.	.	/	.	.	/	/
COc1cccc(C(=O)NNC(=O)Cc2ccc(Cl)cc2)c1	.	.	.	.	.	.	/	/
N#Cc1ccc(Cl)cc1NC(=O)COC(=O)[C@H](CCC(N)=O)NC(=O)c1ccc(F)cc1	9.4	.	.	.	.	.	.	.
Nc1cc2[nH]c(=O)c3ccccc3c2cc1Br	9.7	3.7	.	.	1.1	.	.	9.3
Cc1ccc(/C=N/Nc2nnc(Cl)c3ccccc23)cc1	11	.	.	.	3.7	.	.	18
Cn1c(=O)c2c(nc(CN3CCOCC3)n2CCN2CCOCC2)n(C)c1=O	/	/	/	.	/	/	/	/
Nc1ccccc1-n1cccc1	15	.	.	/	1.6	.	.	.
O=C(C(=O)N1CCC(CNS(=O)(=O)c2ccc3ccccc3c2)CC1)c1cc2ccccc2o1	.	.	.	/	.	.	/	/
O=C(Cc1cccs1)Nc1cccc(-c2nc3cc4ccccc4cc3[nH]2)c1	9.4	.	13	.	.	.	.	.
